This is an account of results in PubChem BioAssay.

Molecules are shown by their SMILES.

A short description of the experiment: compound effects on differentiated 3T3-L1 adipocyte viability – cell-based, 3T3-L1 adipocytes, calcein-AM fluorescence, 48 h, basal, profiling panel (AID 1163). Note: test concentration not given here. The settings on record: 3T3-L1 adipocytes viability, higher = more signal.
For `COC(=O)[C@@]1(Cc2ccc(OC)cc2)[C@H]2c3cc(C(=O)N(C)C)n(Cc4ccc(C)o4)c3C[C@H]2CN1C(=O)c1ccccc1`, the z-score is -0.0339.

Regarding `CCCCCN1CC=CC23O[C@@H]4/C=C\CCC(C)OC(=O)C4[C@H]2C(=O)N(C(CO)C(C)C)[C@@H]3C1=O` (stereo partly specified), the z-score is 0.214.

With `CCOC(=O)C[C@H]1[C@H](OC(=O)c2ccccc2-c2ccccc2)[C@@H](NC(=O)c2ccc3ccccc3n2)c2cc(OCCCO)ccc2N1C(=O)Cc1ccc(OC)cc1`, the z-score is 0.054.

Take `O=C1OCCC/C=C\[C@H]2OC34C=CCN(c5ccc6ccccc6c5)C(=O)[C@H]3N(CCO)C(=O)[C@@H]4C12` (stereo partly specified): the z-score is 1.91.

For `O=C1N(Cc2ccccc2)c2ccccc2C[C@]12N=C(c1ccc(OCCCO)cc1)O[C@@H]2c1ccccc1`, the z-score was -0.372.

On to `O[C@@H](Cc1ccccc1)[C@@H](/C=C/C1CC1)N(CC#Cc1ccccc1)Cc1ccccc1Br`, for which the z-score is -0.667.

On to `O=C(C1N=C(c2ccc(OCCCO)cc2)N(c2ccccc2)O1)N1CCCCC1` (stereo unspecified), for which the z-score was 0.936.

In the case of `CC(C)[Si]1(C(C)C)OCc2cc(-c3ccc(-c4ccc(Cl)c(Cl)c4)o3)nc(-c3ccccc3)c21`, the z-score is 0.369.

Turning to `COc1ccc([Si](C)(C)[C@@H]2[C@@H](CCO)O[C@]3(C(=O)N(Cc4ccccc4)c4ccc(NC(=O)[C@H](C)O)cc43)[C@H]2C)cc1`, the z-score was 0.641.

As to `COc1cc(NN2C(C(O)c3ccc(N(C)C)cc3)C=CC3C(=O)N(c4ccccc4)C(=O)C32)cc(OC)c1OC` (stereo unspecified), the z-score is 0.808.

Turning to `Cn1cccc1C(O)C1C=CC2C(=O)N(c3ccccc3)C(=O)C2N1Nc1ccccc1` (stereo unspecified), the z-score was -1.86.

As to `CCOC(=O)C=Cc1cccc(C)c1O`, the z-score was 0.407.

On to `COC(=O)C1=CC(CCCO)=CC(c2cccs2)N(Cc2cccc(OC(F)(F)F)c2)C=C1C(=O)OC` (stereo unspecified), for which the z-score is 0.543.

In the case of `[N-]=[N+]=Nc1ccccc1[C@@H]1OC(c2ccc(OCCCO)cc2)=N[C@]1(Cc1ccccc1)C(=O)N1CCCCC1`, the z-score is -0.0528.

Regarding `C=CCNC(=O)[C@@H]1[C@H]2C(=O)O[C@H](c3ccccc3)[C@H](c3ccccc3)N2[C@H](c2ccc(O)cc2)[C@@]12C(=O)N(C(=O)OCCOC)c1ccc(C#CC3=CCCCC3)cc12`, the z-score was 0.725.

Regarding `CCOC(=O)C[C@H]1[C@H](OC(=O)c2cc3ccccc3oc2=O)[C@@H](NC(=O)CC(C)C)c2cc(OCCCO)ccc2N1C(=O)c1ccc2ccccc2n1`, the z-score was -0.166.

For the compound `NCCCCCNC(=O)[C@@H]1C[C@@H]2C(=O)N[C@@H](CCCCN)C(=O)N2[C@@H]1c1ccc(O)cc1`, the z-score was -0.426.

Turning to `CC(C)C(CO)N1C(=O)[C@@H]2C3C(=O)OCCC/C=C\[C@H]3OC23C=CCN(Cn2nnc4ccccc42)C(=O)[C@@H]13` (stereo partly specified), the z-score was 0.0251.

As for `[N-]=[N+]=NCc1ccccc1C[C@@]1(C(N)=O)N=C(c2ccc(OCCCO)cc2)O[C@@H]1c1ccccc1`, the z-score is 0.0779.

With `CCOC(=O)C[C@H]1[C@H](OC(=O)c2ccc(C(=O)c3ccccc3)cc2)[C@@H](NC(=O)CC(C)C)c2cc(OCCCO)ccc2N1C(=O)c1ccccc1`, the z-score is -0.408.

`CC(C)[Si](C#C[Si](C(C)C)(C(C)C)C(C)C)(O[C@H](c1ccccc1)c1cn(Cc2ccccc2)nn1)C(C)C`: the z-score was -0.224.

With `COC(=O)C/C=C/C[C@]1(O)C(=O)N(C)c2ccccc21`, the z-score is 0.349.

Regarding `CN1C(=O)C2C=CC(C(O)c3cccn3C)N(Nc3ccc([N+](=O)[O-])cc3[N+](=O)[O-])C2C1=O` (stereo unspecified), the z-score was -1.35.

On to `C=CCN1Cc2ccccc2[C@@H]2OC(c3ccc(OCCCO)cc3)=N[C@]2(CC=C)C1=O`, for which the z-score is 1.44.

With `CCCC=C(CCC)[C@@H](NP(=O)(c1ccccc1)c1ccccc1)c1ccc(-c2ccccc2)cc1`, the z-score was -0.933.

`C=C(COC)C(=O)CC[C@@H](OC(C)=O)c1cccc(OCCO)c1`: the z-score was 0.617.

Consider `CCOC(=O)C1=CC[C@@H](c2ccccc2F)N(S(=O)(=O)c2ccc(C)cc2)[C@H]1c1ccccc1`, for which the z-score is -0.815.

As to `O=C1O[C@H](c2ccccc2)[C@H](c2ccccc2)N2[C@H]1[C@@H](C(=O)O)[C@]1(C(=O)Nc3ccc(C#CCCO)cc31)[C@H]2c1ccccc1OCCO`, the z-score was 1.32.

As to `COc1cc2c(cc1O)C(C1CC1)N(C)CC2` (stereo unspecified), the z-score is 0.381.

As to `COC(=O)[C@@]1(Cc2ccc(OC)cc2)[C@H]2c3cc(C(=O)N4CCCC4)n(CCO)c3C[C@H]2CN1C(=O)c1ccccc1`, the z-score is 0.929.

Consider `[N-]=[N+]=Nc1ccccc1C[C@]1(C(=O)N2CCOCC2)COC(c2ccc(OCCCO)cc2)=N1`, for which the z-score was 1.31.

With `O=C1C2C=CC(C(O)c3ccco3)N(Nc3ccccc3F)C2C(=O)N1c1ccccc1` (stereo unspecified), the z-score is -0.912.

Turning to `CCCCCN1CC=CC23O[C@@H]4/C=C\CCCOC(=O)C4[C@H]2C(=O)N(C(C)CO)[C@@H]3C1=O` (stereo partly specified), the z-score is -0.0628.

On to `COC(=O)c1c(CC[C@@H](CO)NC(=O)N2CCC[C@H]2Cn2cc(C3(O)CCCCC3)nn2)oc(C(C)=O)c1C(=O)OC`, for which the z-score was 0.209.

As to `CCCCNC(=O)c1ccc(C#CC(C)(C)C)c(OC(C)=O)c1`, the z-score is 1.75.

Regarding `COc1ccccc1CN1C(=O)c2ccccc2[C@](Cc2ccccc2I)(C(=O)O)[C@@H]1c1ccc(CO)cc1`, the z-score is -1.03.
